Only some compounds are listed: those with a hit (about 12% of all), similar ones and a draw of the others.
G9a block – G9a (human) methyltransferase inhibition; G9a H3K9 monomethylation, AlphaScreen, 2 h; actives 8.8% (n = 350,000); Q96KQ7; Potency, µM (highest dose often 102 µM), for inactives: at the highest dose activity, negative = inhibition, hits mostly inhibitors; note: % is set by controls: 0 for no effect and ±100 for the full control effect; nearly all actives have a fitted effect of over 75% in size
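Compounds were preincubated with 20 nM G9a for 15 min, after which biotinylated H3K9 peptide (500 nM) and SAM (20 uM) started a 2 h room-temperature reaction. Monomethylated product was quantified by antibody-based AlphaScreen chemiluminescence.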
BAZ2B block – inhibitors of human BAZ2B bromodomain; Q9UIF8; AlphaScreen BAZ2B-H3K14Ac peptide displacement; Potency, µM (series often up to 114 µM), for the others: at the top dose activity change, negative = inhibition, most hits filed as inhibitors; actives 4.4% (n = 360,000); note: % is set by controls: 0 for no effect and ±100 for the full control effect; nearly all actives have a fitted effect of over 60% in size
Target sequence (Q9UIF8 whole entry, looked up): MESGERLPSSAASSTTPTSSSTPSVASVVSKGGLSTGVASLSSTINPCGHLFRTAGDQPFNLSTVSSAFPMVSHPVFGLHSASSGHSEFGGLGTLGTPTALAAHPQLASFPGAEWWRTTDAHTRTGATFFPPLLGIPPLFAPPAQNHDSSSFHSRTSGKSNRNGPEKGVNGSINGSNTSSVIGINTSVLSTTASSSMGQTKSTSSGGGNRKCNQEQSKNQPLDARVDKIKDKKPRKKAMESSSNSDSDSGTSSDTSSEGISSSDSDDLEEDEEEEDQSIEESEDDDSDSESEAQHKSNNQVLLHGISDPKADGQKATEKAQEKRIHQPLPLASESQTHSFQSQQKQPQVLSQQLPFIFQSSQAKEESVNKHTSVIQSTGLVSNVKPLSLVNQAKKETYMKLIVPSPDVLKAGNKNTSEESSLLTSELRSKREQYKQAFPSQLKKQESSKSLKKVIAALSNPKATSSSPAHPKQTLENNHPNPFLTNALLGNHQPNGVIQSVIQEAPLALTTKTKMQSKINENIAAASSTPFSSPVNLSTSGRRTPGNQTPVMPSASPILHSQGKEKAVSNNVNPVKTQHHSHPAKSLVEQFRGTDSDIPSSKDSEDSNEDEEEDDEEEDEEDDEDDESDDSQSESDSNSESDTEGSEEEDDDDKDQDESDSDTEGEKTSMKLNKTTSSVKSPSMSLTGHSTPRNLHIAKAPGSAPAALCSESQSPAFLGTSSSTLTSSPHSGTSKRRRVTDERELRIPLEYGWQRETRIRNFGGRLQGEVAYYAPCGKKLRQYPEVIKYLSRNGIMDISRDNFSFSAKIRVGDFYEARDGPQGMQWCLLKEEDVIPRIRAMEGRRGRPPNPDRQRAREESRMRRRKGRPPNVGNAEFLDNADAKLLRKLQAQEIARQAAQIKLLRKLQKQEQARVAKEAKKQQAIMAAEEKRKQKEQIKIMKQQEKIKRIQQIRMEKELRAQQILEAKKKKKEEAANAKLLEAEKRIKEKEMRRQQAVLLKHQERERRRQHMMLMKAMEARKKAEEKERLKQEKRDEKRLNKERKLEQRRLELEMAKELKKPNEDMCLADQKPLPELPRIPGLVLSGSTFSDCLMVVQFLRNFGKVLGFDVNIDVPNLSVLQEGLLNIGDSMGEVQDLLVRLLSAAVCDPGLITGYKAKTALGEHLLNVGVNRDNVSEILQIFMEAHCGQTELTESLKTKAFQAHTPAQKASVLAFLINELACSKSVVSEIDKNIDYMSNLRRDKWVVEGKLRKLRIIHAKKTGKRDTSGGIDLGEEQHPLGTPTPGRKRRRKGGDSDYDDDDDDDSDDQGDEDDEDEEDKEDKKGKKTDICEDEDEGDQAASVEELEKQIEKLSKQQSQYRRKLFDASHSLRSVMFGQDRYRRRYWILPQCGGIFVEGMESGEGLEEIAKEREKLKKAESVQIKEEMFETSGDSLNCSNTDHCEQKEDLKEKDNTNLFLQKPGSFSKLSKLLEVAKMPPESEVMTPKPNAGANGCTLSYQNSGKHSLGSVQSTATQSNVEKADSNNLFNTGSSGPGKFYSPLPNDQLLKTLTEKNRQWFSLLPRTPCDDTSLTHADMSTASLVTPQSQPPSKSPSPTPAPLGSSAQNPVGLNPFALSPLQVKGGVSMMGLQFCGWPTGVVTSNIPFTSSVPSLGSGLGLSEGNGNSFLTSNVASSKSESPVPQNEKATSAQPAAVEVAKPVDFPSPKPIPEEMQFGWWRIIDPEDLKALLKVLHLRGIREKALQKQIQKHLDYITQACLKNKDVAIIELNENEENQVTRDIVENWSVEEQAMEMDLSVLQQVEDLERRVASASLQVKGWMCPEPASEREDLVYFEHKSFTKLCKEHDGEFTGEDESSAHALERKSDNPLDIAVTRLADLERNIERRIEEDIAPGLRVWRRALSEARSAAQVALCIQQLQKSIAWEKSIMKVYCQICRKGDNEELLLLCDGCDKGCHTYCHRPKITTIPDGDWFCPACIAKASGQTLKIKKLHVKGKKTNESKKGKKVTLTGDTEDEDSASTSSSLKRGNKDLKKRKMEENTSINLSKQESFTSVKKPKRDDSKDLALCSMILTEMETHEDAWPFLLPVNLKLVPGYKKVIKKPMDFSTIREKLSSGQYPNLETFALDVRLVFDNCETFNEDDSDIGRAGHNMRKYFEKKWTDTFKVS
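AlphaScreen luminescence quantifies BAZ2B engagement of H3K14Ac peptide; the protein and biotinylated peptide are both at 50 nM final, buffer PBS pH 7.4 with 0.01% Tween-20, all steps at room temperature.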
HP1b chromo inh – HP1-beta chromodomain-methylated histone interaction inhibition; AlphaScreen HP1-beta / biotin-H3K9me3 peptide binding; AID 540317; actives 0.56% (n = 390,000); Potency, µM (top dose mostly 114 µM), for the others: at the top dose activity change, negative = inhibition, usual class: inhibitors; P83916; note: nearly all actives have a fitted effect of over 70% in size
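AlphaScreen: HP1-beta (50 nM) preformed 30 min with biotin-H3(1-18)K9me3 peptide (50 nM) in PBS pH 7.4, 0.01% Tween-20. Compound added for 30 min at RT, then streptavidin donor/nickel chelate acceptor beads (10 ug/mL) for 30 min.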
JMJD2A Tudor inh – JMJD2A Tudor domain (human) inhibition | O75164 | actives 4.4% (n = 390,000) | AlphaScreen JMJD2A-Tudor / H3K4me3 peptide binding | AID 504339 | Potency, µM (doses to about 114 µM), inactives show at the highest dose activity change, negative = inhibition, most hits filed as inhibitors; note: % is set by controls: 0 for no effect and ±100 for the full control effect; nearly all actives have a fitted effect of over 50% in size
Sfp PPTase inh – inhibitors of Bacillus subtilis Sfp phosphopantetheinyl transferase. Q9F4F7. Biochemical Sfp PPTase activity, qHTS. Potency, µM, for the others: largest response in the series, negative = inhibition, most hits filed as inhibitors. actives 3.5% (n = 310,000);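 note: the enzyme is Sfp with the accession as filed and its product quenches rhodamine fluorescence; 0% = enzyme reaction without inhibitor and -100% = no enzyme wells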
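Compounds were incubated with enzyme (final 15 nM) for 15 min at room temperature before substrate addition started the reaction. Fluorescence at 525 nm excitation, 598 nm emission was recorded immediately and after 30 minutes.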
An asterisk follows results filed as active; ? = inconclusive; / = no result shown; ! = not active in a repeat; [ ] = another dose, or the depositor's remark. Calls come from the whole dose curve; as a rule, active = well fitted curve in the direction sought with a large enough effect; inconclusive = small, poorly fitted or top-dose-only effect, or another doubt; inactive = no such curve, though single readings can be large; an effect the other way counts as inactive or inconclusive. Potency is the fitted concentration of half-maximal effect.

SMILES	G9a block	BAZ2B block	HP1b chromo inh	JMJD2A Tudor inh	Sfp PPTase inh
CC1CCN(CC(=O)c2ccccc2Cl)CC1	?	-9%	12%	?	5%
N#Cc1ccc(NC(=O)CN2CCN(C(=O)c3cccs3)CC2)cc1Cl	40µM*	-7%	29%	-9%	/
C=CCn1c(C2CC2)n[nH]c1=S	45µM*	-24%	40%	?	-23%
O=C(c1c[nH]cc1-c1ccccc1)c1cccc2ccccc12	25µM*	25µM*	?	-12%	17%
CC(=Nc1ccccc1N)c1c(O)n(C)c(=O)n(C)c1=O	-1%	12%	43%	-7%	16%
CC(=O)[O][Hg][c]1ccccc1	?	/	/	/	0.18µM*
CN1CCN(c2ccc([N+](=O)[O-])c(N3CCCCC3)c2)CC1	56µM*	?	26%	-33%	2%
CC1CN(c2ccc([N+](=O)[O-])cc2Cl)CCN1 (stereo not drawn)	40µM*	-11%	20%	-14%	-23%
CN1CCN(Cc2cc3c(cc2[N+](=O)[O-])OCO3)CC1	/	6%	22%	-15%	0%
O=C1NCCOC(=O)[C@@H](Cc2ccc(F)cc2)CC/C=C/C[C@H]1CC(=O)N(CCO)Cc1ccccc1	/	/	39%	-14%	/
COc1cc(-c2ccc(N)c(OC)c2)ccc1N	0%[0.501 µM]	50µM*	?	?	/
Cc1ccc(S(=O)(=O)N2CN3CCN(C3)C2)cc1	-8%[59 µM]	-1%	24%	-12%	13%
CC(C)CC1C(=O)N2CCC[C@H]2[C@]2(O)O[C@](NC(=O)[C@@H]3C=C4c5cccc6[nH]c(Br)c(c56)C[C@H]4N(C)C3)(C(C)C)C(=O)N12 (stereo partly drawn)	/	/	2%	?	/
NC(Cc1nc2ccccc2[nH]1)c1ccc(Cl)cc1 (stereo not drawn)	40µM*	-25%	11%	-25%	19%
COc1cc2c(c(OC)c1OC)-c1ccc(OC)c(=O)cc1[C@H](NC(C)=O)CC2	13%[21.5 µM]	/	/	/	23%
Cc1ccc(S(=O)(=O)NP(=O)(Oc2ccccc2)Oc2ccccc2)cc1	56µM*	-23%	18%	?	22%
COc1ccc(/C=C2/C(=O)NC(=O)N(c3ccccc3)C2=O)cc1CN1C(=O)c2ccccc2C1=O	-111%[59 µM]	?	20%	-35%	50µM*
Cn1nc(-c2ccc(C(=O)Nc3ccc(OC(F)(F)F)cc3)cc2)c2ccccc2c1=O	-5%[59 µM]	2%	45%	0%	/
COc1ccc(Br)cc1CNCCc1ccc2c(c1)OCO2	/	/	?	25µM*	/
O=C1OC(c2ccc([N+](=O)[O-])cc2)=N/C1=C/N1CC2CC(C1)c1cccc(=O)n1C2 (stereo not drawn)	79µM*	-23%	17%	1%	22%
Cc1cc(C)n(-c2ccc(NN=C(C#N)C#N)cc2)n1	/	32µM*	2%	?	?
Cc1cc(/C=C2\C(=O)NC(=O)N(c3cccc(F)c3)C2=O)c(C)n1-c1cc(C(=O)O)cc(C(=O)O)c1	/	45µM*	-14%	79µM*	-21%
O=C(O)c1ccc(-n2c(O)c(/C=C3\C=Nc4ccccc43)c(=O)[nH]c2=O)cc1	45µM*	-16%	5%	-12%	-4%
Cc1[nH]c2ccccc2c1C1=CCNCC1	50µM*	?	-9%	?	1%
CCOC(=O)c1c(NC(=O)C(c2ccccc2)c2ccccc2)sc2c1C1CCN2CC1	50µM*	?	1%	?	?
SMILES	G9a block	BAZ2B block	HP1b chromo inh	JMJD2A Tudor inh	Sfp PPTase inh
OC(c1ccc(Cl)cc1)(c1cncnc1)c1ccccc1Cl (stereo not drawn)	/	/	/	/	-12%
c1ccc2c(c1)OC[C@@H](C1=NCCN1)O2	8%[21.5 µM]	/	/	/	2%
O=C(NC(=S)N1C[C@H]2C[C@H](C1)c1cccc(=O)n1C2)c1ccc(Cl)cc1Cl	40µM*	-3%	-4%	-24%	-6%
C=CCOc1ccc(CC2C(=O)N(C)C(=O)N(C)C2=O)cc1	-47%[12.7 µM]	12%	-7%	-13%[57.1 µM]	-15%
CC(=O)NC(Cc1ccc(N(CCCl)CCCl)cc1)C(=O)NC(CC(C)C)C(=O)O (stereo not drawn)	50µM*	?	15%	-27%	?
C[N+](C)(C)c1ccccc1	20µM*	-13%	17%	?	-5%
CCOC(=O)c1cc2c(cn1)[C@@H](CCO)NC2	/	/	13%	45µM*	/
COc1ccc(C2=NCC(=S)Nc3ccc(Cl)cc32)cc1OC	/	/	15%	-20%	/
O=C1NC(=O)N(c2ccc(F)cc2)C(=O)/C1=C/c1ccc(N2CCOCC2)cc1	40µM*	1%	30%	-2%	40µM*
O=C(NCNC(=O)N[C@H]1C(=O)NC(=O)N1CO)N[C@H]1C(=O)NC(=O)N1CO	31%[21.5 µM]	/	/	/	12%
CCCCCCC(=O)N/N=C/c1c(O)n(C2CC2)c(=S)[nH]c1=O	9%	?	41%	-16%	35%
CCCCCc1cc(O)c2c(c1)OC(C)(C)C1CC=C(C)CC21 (stereo not drawn)	-40%[12.7 µM]	/	/	/	16%
S=c1[nH]c2cc(Br)cnc2[nH]1	3.2µM*	-24%	?	20µM*	22µM*
CC1=NCCc2c1[nH]c1cc(O)ccc21	1.4µM*!	4%	39%	-19%	79µM*!
CCCc1cc2c(n1Cc1ccco1)C(C)C1CN(C(=O)c3ccccc3)C(C)(C(=O)OC)C21 (stereo not drawn)	/	/	/	/	32µM*
COc1cc(C2NCc3ccccc3-n3cccc32)ccc1O (stereo not drawn)	-14%[59 µM]	-32%	-3%	-28%	-1%
COC(=O)c1ccc(N=C(c2ccccc2)c2c(O)n(C)c(=O)n(C)c2=O)cc1	?	-18%	52%	-5%	?
Cc1ccccc1N1C(=O)NC(=O)/C(=C\c2ccc3c(c2)CCCN3Cc2ccccc2)C1=O	10µM*	35µM*	?	50µM*	79µM*
Cc1ccc(NC(=O)C2CCN(C(=O)c3cnn(-c4ccccc4)c3-n3cccc3)CC2)cc1Cl	-1%[59 µM]	-16%	-5%	?	/

Source: PubChem (National Center for Advancing Translational Sciences (NCATS))
